# High-throughput results (PubChem)
# Most compounds without a hit are left out; they make up all but 2.8% or so of the library.
# GLP1R ag = GLP-1 receptor (human) agonism; P43220; HEK293 GLP-1R CRE-luciferase, luminescence, 4-6 h; cells express a hypersensitive GLP-1R form; Potency, µM (doses to about 45.6 µM), for the others: at the highest dose activation, actives largely listed as activators; 380,000 compounds, 0.007% hits; AID 624172; further: % of control where 0% means no effect
# Target sequence (P43220 whole entry, looked up): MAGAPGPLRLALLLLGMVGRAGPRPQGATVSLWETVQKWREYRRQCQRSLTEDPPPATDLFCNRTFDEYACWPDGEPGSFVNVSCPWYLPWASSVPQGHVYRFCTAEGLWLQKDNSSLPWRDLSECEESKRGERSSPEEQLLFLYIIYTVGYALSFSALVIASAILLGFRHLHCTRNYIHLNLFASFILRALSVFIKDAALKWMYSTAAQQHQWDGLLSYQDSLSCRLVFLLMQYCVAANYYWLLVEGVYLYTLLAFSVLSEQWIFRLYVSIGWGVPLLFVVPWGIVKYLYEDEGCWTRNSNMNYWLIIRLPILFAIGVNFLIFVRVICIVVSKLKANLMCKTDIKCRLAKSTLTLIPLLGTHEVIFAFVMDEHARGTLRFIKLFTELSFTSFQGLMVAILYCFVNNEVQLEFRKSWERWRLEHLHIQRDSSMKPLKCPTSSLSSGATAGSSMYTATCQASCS
# Mito fusion yeast = inhibitors of mitochondrial division or activators of mitochondrial fusion; AID 485298; Potency, µM (doses to about 46.1 µM), without a hit: top-dose growth rescue (activation), usual class: activators; S. cerevisiae fusion-defective mutant growth rescue, CellTiterGlo 48 h; 320,000 compounds, 0.23% hits; further: % of control where 0% means no effect; nearly all actives have a fitted effect of over 45% in size
#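 Growth-rescue viability read-out: after 48 h at the non-permissive 37C in glycerol/ethanol YPEG, yeast mitochondrial fusion mutants are measured by CellTiterGlo luminescence; compounds (23 nl pinned per well) restoring growth score as division inhibitors or fusion activators.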
# GLP1R inv ag = acts as inverse agonist at human GLP-1 receptor. P43220. HEK293 GLP-1R CRE-luciferase, luminescence, 24 h; GLP-1R form is constitutively active. Potency, µM (doses to about 38.3 µM), for inactives: at the top dose activity change, negative = inhibition, actives largely listed as inhibitors. 410,000 compounds, 1.6% hits; further: on the % scale 0 is the no-effect control and ±100 the full control effect; nearly all actives have a fitted effect of over 55% in size
#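 qHTS in 1536-well format: reporter HEK293 cells expressing constitutive GLP-1R activity in DMEM + 10% Nu serum, 24 hr with compounds at 37 deg C, luminescence read after 12 min with detection reagent.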
# BRCA1 expr up = increases BRCA1 expression | MCF7-BRCA1-FFLuc reporter, luminescence, 48 h; response scale: scaled: vehicle 0%, 10 µM genistein 100% | AID 624202 | 380,000 compounds, 1.1% hits | Potency, µM (top dose mostly 46.1 µM), for the others: at the highest dose activation, hits mostly activators; further: nearly all actives have a fitted effect of over 80% in size
#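 Reporter cells (MCF7, BRCA1 promoter-firefly luciferase) received library compounds across a concentration series for 48 h. End-point luminescence was measured and concentration-effect curves derived after normalization.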
# GLP1R cytotox = cytotoxicity in counter-screen for GLP-1R inverse agonists. Potency, µM (titrated, usually from 38.3 µM), for inactives: at the highest dose activity change, negative = inhibition, hits mostly inhibitors. HEK293 cAMP-luciferase reporter cells, luminescence, 24 h. 410,000 compounds, 0.13% hits;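 further: loss of luciferase light is scored as toxicity; on the % scale 0 is the no-effect control and ±100 the full control effect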
#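 Luminescence readout: signal drop marks cytotoxicity. Plated cells grew 12 h at 37 °C, 5% CO2, received 23 nL compound for 24 h, then got luciferase reagent, read after 12 min at RT.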
# An asterisk follows results filed as active; ? = inconclusive; . = not tested or not shown. The call rests on the fitted dose curve; in most records, active means well fitted curve in the direction sought with a large enough effect; inconclusive means small, poorly fitted or top-dose-only effect, or another doubt; inactive means no such curve, though single readings can be large; an effect the other way counts as inactive or inconclusive. Potency means the concentration at half of the fitted maximal effect.
SMILES,GLP1R ag,Mito fusion yeast,GLP1R inv ag,BRCA1 expr up,GLP1R cytotox
CC(C)(C)n1ncc2c(=O)n(CC(=O)NCc3ccccc3)cnc21,-14%,-2%,4.5µM*,-38%,?
Cc1cc(C)nc(OC(C(=O)O)C(OCCc2ccccc2)(c2ccccc2)c2ccccc2)n1 (centres undefined),-3%,-1%,?,-23%,-17%
COc1cccc(NC(=O)NCc2ccccc2Cl)c1,7%,.,-33%,13µM*,9%
CC(C)(c1ccccc1)c1ccc(OCC(O)CNC2CCN(Cc3ccccc3)CC2)cc1 (centres undefined),0%,-5%,1.8µM*,-36%,?
Cc1cc(C)c(C)c(S(=O)(=O)Nc2ccccc2C(=O)NN2CCOCC2)c1C,2%,.,-17%,6%,-6%
COc1cc2nc(Nc3ccc(C)c(Cl)c3)nc(N)c2cc1OC,0%,-21%,3.2µM*,-59%,?
COc1ccccc1/C=C/C(=O)NCCC1=CCCCC1,13%,-2%,?,2.8µM*,-3%
COc1cc2c(cc1NC(=O)C(C)NCc1ccccc1)oc1ccccc12 (centres undefined),15%,?,11µM*,-22%,34%
COc1ccc2oc(=O)c(C(=O)Nc3cccc(C)c3)cc2c1,2%,2%,28%,3.2µM*,16%
COc1ccccc1NC(=O)CSc1nnc(C2CCCCC2)n1-c1ccccc1,14%,5%,3.2µM*,-21%,-11%
CCOc1ccccc1NC(=O)c1c(NCc2cccs2)sc2c1CCC(C)C2 (centres undefined),.,.,-25%,.,0%
Cc1cccc2cc(CN(CCCO)C(=O)Nc3cccc(Cl)c3)c(=O)[nH]c12,6%,8%,11µM*,-27%,-12%
CCOc1cc(C(=S)N2CCN(C)CC2)ccc1OCC(=O)N1CCCC1,0%,.,8%,-6%,14%
O=S(=O)(c1ccccc1)N1CCC(Oc2ccc(-n3cnnn3)cc2)CC1,18%,35µM*,?,-23%,1%
Cc1csc(N/N=C/c2ccccc2F)n1,15%,-17%,12%,19%,-14%
[2H]c1c([2H])c([2H])c(C(=O)c2sc(N3CCCCCC3)nc2-c2ccccc2)c([2H])c1[2H],1%,4%,?,-17%,13%
CCc1ccc(NC(=O)C2=CC=CN3CCS(=O)(=O)N=C23)cc1,7%,1%,20%,16%,-3%
COc1ccc2c(c1OC)C(=O)N1N=C(c3ccc(Br)cc3)CC21 (centres undefined),14%,16µM*,7%,-6%,-7%
CCOc1ccc(NC(=O)c2c(NC(=O)CNCCN3CCOCC3)sc3c2CCC3)cc1,-2%,0%,2.5µM*,-18%,?
Cc1[nH]c2ccc(C(=O)N3CCN(c4ccccc4Cl)CC3)cc2c1C,-1%,8%,?,10%,0%
COc1ccccc1NC(=O)Cn1c(=O)n(Cc2ccco2)c(=O)c2cccnc21,.,.,15%,-1%,-6%
O=C(COc1ccc2ccccc2c1Br)N1CCCCC1,9%,6%,10µM*,?,4%
O=C(Oc1oc(-c2ccco2)nc1C=Nc1ccccc1)c1ccoc1,-4%,0%,-3%,27%,-8%
COc1ccc2c(c1OC)C(=O)N(c1cccc(C)c1)C2,2%,4%,30%,?,-2%
COc1ccc(C2=NN3C(=O)c4c(ccc(OC)c4OC)C3C2)cc1 (centres undefined),18%,5%,18%,35%,-4%
SMILES,GLP1R ag,Mito fusion yeast,GLP1R inv ag,BRCA1 expr up,GLP1R cytotox
S=C(Nc1ccc2c(c1)OCO2)Nc1ccccc1Cl,15%,-5%,15%,61%,6%
CC1=C(C(=O)N(C(C)C)C(C)C)CC(CC(=O)NCc2ccco2)C(=O)N1CCC1=CCCCC1 (centres undefined),0%,.,-5%,-10%,-1%
CCCCNc1ccc(/C=C2\C=Cc3ccccc32)cc1,.,.,.,6.3µM*,.
Cc1ccc(NC(=O)Nc2ccc3c(c2)OCO3)c(Br)c1,-3%,2%,15%,1.8µM*,-8%
CC(C)c1nnc(NC(=O)C2CCN(C(=O)C(C)(C)C)CC2)s1,.,.,.,0%,.
Cc1ccc2nc(N(CCCN(C)C)C(=O)c3ccc4c(c3)CCCC4)sc2c1,-42%,-8%,0%,-75%,?
OCCNCc1cc(Br)ccc1OCc1ccc(Cl)cc1Cl,-27%,-14%,6.3µM*,-62%,?
CCOC(=O)CSc1c(-c2cccs2)[nH]c2ccccc12,6%,14µM*,?,-95%,?
CCCCNCCCOc1ccc(C)cc1Br,-8%,-10%,?,-52%,-26%
CCC(C(=O)N1CCN(c2cccc(Cl)c2)CC1)c1ccccc1 (centres undefined),-3%,12%,5µM*,-59%,-21%
Cc1ccc(OCCSc2nc(N)cc(N)n2)cc1,37%,?,124%,?,-6%
CCc1ccc(N2C(=O)CC(Cn3nc(C)cc3C)C2=O)cc1 (centres undefined),-8%,-4%,7%,5%,7%
COc1ccc(N2CCN(CCNC(=O)Nc3ccc(C)c(Cl)c3)CC2)cc1,0%,-37%,2.8µM*,-21%,1%
COc1ccc(NC(=O)c2oc3ccccc3c2NC(=O)c2ccc(OC)c(OC)c2)c(OC)c1,14%,.,79%,-16%,-10%
O=C(Nc1cccc(Cl)c1)OCc1cncs1,17%,-6%,44%,32%,5%
COc1ccc(-c2csc(N3CCOCC3)n2)cc1OC,12%,-6%,153%,14µM*,6%
Oc1ccc(/C=N/N2CCCCC2)cc1O,-1%,-4%,46%,85%,-24%
CC(=O)OCC(=O)C1CCC2C3CC=C4CC(O)CCC4(C)C3CCC12C (centres undefined),-8%,3.2µM*,4%,5%,-3%
O=S(=O)(c1ccc(F)cc1)N1CCN(CC(O)COCc2ccccc2)CC1 (centres undefined),-3%,.,-1%,-11%,0%
NNC(=O)c1ccc(CSc2nc3ccccc3s2)cc1,25%,-1%,-28%,13%,3%
